{"source": "PubChem BioAssay AID570", "about": "(The Scripps Research Institute Molecular Screening Center, 2006)", "note": "Among all 65,000 compounds or so, about 45 (0.07%) were called active. The list comes from a sample in which actives are over-represented; it also holds similar structures and randomly drawn compounds. A number with no mark means an inactive call.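 The calls were made as follows: active = inhibition above the mean of compound-free control plate wells plus 3 SD (cut at about 14% in these data); inactive = the rest.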", "data": [{"target": "Collagenase 3 (Homo sapiens) (UniProt P45452)", "test": "inhibition of MMP13 collagenase activity – biochemical, FRET peptide cleavage, primary screen (AID 570);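 also: 0% = DMSO wells and 100% = wells with reference MMP-13 inhibitor after basal subtraction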", "conditions": "MMP-13 fTHP FRET cleavage, Mca fluorescence; at 4 µM; hits give high values", "values": [{"smiles": "COc1ccc(C2C(C(=O)N3CCN(c4ccc(OC)cc4)CC3)c3ccccc3C(=O)N2C)cc1", "note": "(centres undefined)", "inhibition": "2.8%"}, {"smiles": "COc1cc2ccccc2cc1C(=O)Nc1ccc(S(=O)(=O)Nc2cc(C)on2)cc1", "inhibition": "-1.9%"}, {"smiles": "CCC(C)NC(=O)N[C@@H](CCSC)C(=O)O", "note": "(some centres undefined)", "inhibition": "1.5%"}, {"smiles": "CCOC(=O)n1c(SCC(=O)N(CC)CC)nc2ccccc21", "inhibition": "-1.9%"}, {"smiles": "CCN1CCN(Cc2c(O)ccc3c(=O)c(-c4ccc(OC)c(OC)c4)c(C(F)(F)F)oc23)CC1", "inhibition": "4.7%"}, {"smiles": "Cc1ccc(S(=O)(=O)c2c(N)n(C)c3nc4ccccc4nc23)cc1", "inhibition": "-244%"}, {"smiles": "O=C1Nc2c(Br)cc(Br)cc2C1(O)N1CCOCC1", "note": "(centres undefined)", "inhibition": "-2.4%"}, {"smiles": "CN(Cc1ccccc1)Cc1ccccc1F", "inhibition": "0.3%"}, {"smiles": "COc1ccc(C2=NOC(C(=O)NCc3ccco3)C2)cc1OC", "note": "(centres undefined)", "inhibition": "1.2%"}, {"smiles": "FC(F)(F)c1cc(-c2cccs2)nc(NCc2ccco2)n1", "inhibition": "-3.9%"}, {"smiles": "O=C(Nc1ccc(Cl)cn1)c1cnn2cccnc12", "inhibition": "-1.1%"}, {"smiles": "Cc1nonc1OCCn1nnnc1N", "inhibition": "-19.6%"}, {"smiles": "COc1cc(C(O)c2nc3ccccc3n2C)cc(OC)c1OC", "note": "(centres undefined)", "inhibition": "1%"}, {"smiles": "CCOC(=O)c1sc(=S)n(-c2cccc(OC)c2)c1N", "inhibition": "5.8%"}, {"smiles": "CC1(C)Cc2ccccc2-c2nnc(-c3cccc(O)c3)n21", "inhibition": "-1.1%"}, {"smiles": "COc1ccc(CN2CN(C(C)C)CSC2=S)cc1", "inhibition": "1%"}, {"smiles": "O=C(Nc1cccc(C(=O)N2CCCC2)c1)c1ccccc1", "inhibition": "-0.2%"}, {"smiles": "Cc1cccc(NC(=O)CN2CCCN(S(=O)(=O)c3ccc(Br)s3)CC2)c1", "inhibition": "-0.8%"}, {"smiles": "Cn1c(=O)c2c(nc(SCCNS(=O)(=O)c3ccccc3)n2C)n(C)c1=O", "inhibition": "-2.9%"}, {"smiles": "CCOC(=O)CSc1nc2c(sc(=S)n2CCc2ccccc2)c(=O)n1Cc1ccco1", "inhibition": "2.4%"}, {"smiles": "CCOC(=O)C1(c2ccccc2)NC(c2ccc(N(C)C)cc2)C2C(=O)N(C)C(=O)C21", "note": "(centres undefined)", "inhibition": "-4.8%"}, {"smiles": "CC(C)n1c(NCc2c[nH]c3ccccc23)nc2ccccc21", "inhibition": "-5.6%"}, {"smiles": "O=C(Nc1ccc2c(c1)OCCO2)C1CCCN(c2ncccn2)C1", "note": "(centres undefined)", "inhibition": "4.5%"}, {"smiles": "Cc1cccc2cc(CN(Cc3nnnn3Cc3ccccc3)C3CCCC3)c(=O)[nH]c12", "inhibition": "-8.4%"}, {"smiles": "CN(c1ccccc1)c1ccc(/C=c2\\s/c(=C(/C#N)C(=O)C(C)(C)C)n(Cc3ccco3)c2=O)cc1", "inhibition": "15.4% (active)"}, {"smiles": "O=C(CN1C2CCC1CC(NC(=O)C1CC1)C2)NCc1ccccc1", "note": "(centres undefined)", "inhibition": "-1.1%"}, {"smiles": "COCCNCCOCCOc1cccc(OC)c1", "inhibition": "-0.9%"}, {"smiles": "CCC(=O)Nc1cccc(NC(=O)c2cccnc2)c1", "inhibition": "-1.1%"}, {"smiles": "O=C(Cn1cnc2c(cnn2-c2ccccc2)c1=O)NCc1ccccc1", "inhibition": "-2%"}, {"smiles": "O=C(CSc1nnc(-c2c[nH]c3ccccc23)n1-c1ccc(F)cc1)NCc1ccco1", "inhibition": "6.1%"}, {"smiles": "O=C(CSc1nnc(-c2cccs2)n1-c1ccccc1)N1CCN(C(=O)c2ccco2)CC1", "inhibition": "2.3%"}, {"smiles": "O=C(NCCCN1CCN(c2ccccc2F)CC1)C1CCC(=O)N1C1CCCCC1", "note": "(centres undefined)", "inhibition": "1.3%"}, {"smiles": "COc1ccc(S(=O)(=O)N2CCCCC2)cc1Br", "inhibition": "3.3%"}, {"smiles": "CCOC(=O)Cn1c(SC)nc2sc3c(c2c1=O)CC(C)(C)OC3", "inhibition": "1.7%"}, {"smiles": "Cc1cc(C(F)(F)F)n2ncc(-c3ccccc3)c2n1", "inhibition": "3.8%"}, {"smiles": "CC(C)C[C@H](NC(=O)[C@@H]1O[C@H]1C(=O)O)C(=O)NCCCCN=C(N)N", "inhibition": "0.7%"}, {"smiles": "CCC(C)Sc1nnc(-c2c[nH]c3ccccc23)n1CCOC", "note": "(centres undefined)", "inhibition": "6.4%"}, {"smiles": "CN(C)/C=C/c1c(C#N)c(=O)ncn1Cc1ccccc1", "inhibition": "2.5%"}, {"smiles": "Cc1ccc(S(=O)(=O)NCC(=O)OCC(=O)N2CCc3ccccc32)cc1", "inhibition": "-2.9%"}]}]}
